High-throughput results as filed in PubChem.
S2 tox: viability counter-screen for ATXN expression inhibitors; S2 cells (HEK-293 line with an ATXN2-luciferase reporter) viability, CellTiter-Fluor protease fluorescence, 24 h; Potency, µM (titrated, usually from 56.7 µM), hits mostly cytotoxic; 400,000 compounds, 0.49% hits; AID 651635; also: potency is read from the fitted curve at half-maximal effect; nearly all actives have a fitted effect of over 40% in size
a7 integrin act: activators of alpha7 integrin expression for muscular dystrophy; AID 624291; Potency, µM (doses to about 38.3 µM), inactives show at the top dose activation, usual class: activators; 350,000 compounds, 0.064% hits; alpha7betagal myoblasts, beta-gal FDG fluorescence, 48 h;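 also: potency is read from the fitted curve at half-maximal effect; 100% = response of the positive control SU9516; nearly all actives have a fitted effect of over 60% in size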
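alpha7betagal+/- myoblasts (passage 13, 250/well) treated 48 h at 37C with compounds at 1:260 dilution of DMSO stock. Lysed, then beta-galactosidase activity read as FDG fluorescence (ex 480/em 540) after 30 min, with pre-read for autofluorescence.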
DRD3 antagonist: antagonists of human D3 dopamine receptor; D3R cells, DiscoveRx beta-arrestin luminescence, antagonist mode; active compounds read low; P35462; AID 652054; 360,000 compounds, 2.5% hits; max response, negative = inhibition, %; in the data active = max response below about -50%; inconclusive = no clear call, values can overlap the other calls; also: % is scaled to controls: 0 for no effect and ±100 for the full control effect
Target sequence (P35462 whole entry, looked up): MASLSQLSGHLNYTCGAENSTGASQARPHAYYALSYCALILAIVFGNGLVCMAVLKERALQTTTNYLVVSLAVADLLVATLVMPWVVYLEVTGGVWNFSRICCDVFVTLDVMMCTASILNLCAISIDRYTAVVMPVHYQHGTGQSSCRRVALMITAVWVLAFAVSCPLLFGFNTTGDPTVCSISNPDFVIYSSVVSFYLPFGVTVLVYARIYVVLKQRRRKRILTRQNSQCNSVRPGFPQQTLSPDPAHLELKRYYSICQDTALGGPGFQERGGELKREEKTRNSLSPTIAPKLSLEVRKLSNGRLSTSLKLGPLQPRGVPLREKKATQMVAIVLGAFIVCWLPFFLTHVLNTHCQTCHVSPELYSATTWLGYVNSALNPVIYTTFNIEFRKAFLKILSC
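Cells expressing the human receptor were seeded at 1500 cells/well, incubated overnight at 37 degrees C in 5% CO2, then exposed to library compounds with dopamine controls for 90 minutes at 37 degrees C before luminescent detection.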
ATXN2 expr inh: ATXN2 expression inhibition; 360,000 compounds, 0.72% hits; HEK-293 ATXN2-luciferase reporter, luminescence, 24 h; Potency, µM (top dose mostly 57 µM), without a hit: at the highest dose activity change, negative = inhibition, usual class: inhibitors; also: potency is read from the fitted curve at half-maximal effect; % is scaled to controls: 0 for no effect and ±100 for the full control effect; nearly all actives have a fitted effect of over 55% in size
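qHTS (up to 57 uM final) was run with 24 h compound exposure of reporter cells at 37 °C. Each well was multiplexed: SteadyGlo luminescence measured ATXN2-luciferase expression after a fluorogenic Gly-Phe-AFC viability readout (25 uM final).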
IL1B secr inh: blocks inflammasome-driven IL-1 beta release | THP-1 LPS/ATP IL-1B secretion, AlphaLISA, 16 h; active compounds read low | activity change, % at 57.5 µM | 360,000 compounds, 4.7% hits; in the data active = activity change below about -50%; inconclusive = mostly about -30% to -49%; also: % is scaled to controls: 0 for no effect and ±100 for the full control effect
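THP-1 cells pretreated 1 hr with compounds (up to 57.5 uM final), then stimulated with LPS (250 ng/mL final) plus ATP (1.25 mM final); secreted IL-1B measured by AlphaLISA after 16 hr, decreased signal indicating inhibition.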
D3 ag: agonists of human D3 dopamine receptor; max activation, %; D3R DiscoveRx beta-arrestin cells, luminescence, 90 min; 410,000 compounds, 0.58% hits; in the data active = max activation above about 30%; also: 0% is about no effect
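Cells at 1500/well, incubated overnight, then treated with pinned compounds (dopamine as control) for 90 min at 37 degrees C. DiscoveRx reagent added for 30 - 60 minutes at room temperature; luminescence read.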
* hit, by the source's call; i = inactive; ? = inconclusive; · = no result shown; [ ] = another dose, or the depositor's remark. An excerpt weighted towards active compounds, which were near 7% of everything screened. Unless noted, calls follow the shape of the dose curve; as a rule, active = well fitted curve in the direction sought with a large enough effect; inconclusive = small, poorly fitted or top-dose-only effect, or another doubt; inactive = no such curve, though single readings can be large; an effect the other way counts as inactive or inconclusive.

SMILES	S2 tox	a7 integrin act	DRD3 antagonist	ATXN2 expr inh	IL1B secr inh	D3 ag
COc1cccc(NC(=O)CNS(=O)(=O)c2ccc(Cl)cc2)c1	i	-14%	12	2%	20	10
CN(C)S(=O)(=O)N1CCC(n2nccc2NC(=O)CCCc2ccccc2)CC1	i	5%	-8	4%	-2	1
CCN1CCN(CCCOc2ccccc2-c2ccccc2)CC1	i	-77%	?	·	-5	-13
COc1ccc2nc(N(Cc3cccnc3)C(=O)C3COc4ccccc4O3)sc2c1 (stereo not drawn)	·	·	·	·	·	-10
CC(C)Oc1ccc(C(=O)CCN2CCOCC2)cc1	?	-45%	-6	?	1	-6
O=C1c2ccccc2C(=O)c2c1oc(C(F)(F)F)c2C(=O)c1ccccc1	?	-8%	-70*	?	-84*	-20
CC1Oc2cc3oc4c(O)c5c(cc4c(=O)c3c(O)c2C1(C)C)C=CC(C)(C)O5 (stereo not drawn)	?	12%	42	39%	7	44*
Cc1ccc(CN2C(=O)C(Cc3ccccc3)Nc3ncnc(N4CCN(c5ccccc5)CC4)c32)cc1 (stereo not drawn)	i	-27%	-140*	2%	-17	-65
CNc1ccc(N=Nc2cccc3ncccc23)cc1	?	-1%	-15	2%	-54*	-8
O=C(C=Cc1ccccc1O)c1ccccc1O	?	0%	-10	-24%	-97*	-9
CC(CCc1ccccc1)NC(=O)CN1C(=O)NC2(CCCCC2C)C1=O (stereo not drawn)	i	13%	14	·	5	-3
COc1cccc(CN2CC(C(=O)NC3CCC3)CCC2=O)c1 (stereo not drawn)	i	10%	3	1%	14	3
COc1ccc(N2CCN(C(=O)CN3C(=O)NC4(CCCc5ccccc54)C3=O)CC2)cc1 (stereo not drawn)	i	3%	-74*	-34%	-4	-10
CCOC(=O)C(CC)(CC)C(=O)/C=C/c1cccc(Br)c1	?	-48%	-2	?	-98*	-11
CCS(=O)(=O)c1nc(S(=O)(=O)c2ccc(C)cc2)c(N2CCN(CCO)CC2)s1	i	-37%	-18	-11%	-4	-13
O=[N+]([O-])c1ccc(S(=O)(=O)Nc2nc3ccccc3nc2Nc2ccccc2)cc1	?	7%	-2	?	-73*	-3
CC1CCN(CCCn2c(=S)[nH]c3ccccc3c2=O)CC1	i	-20%	-15	-7%	2	-17
C=CCC[C@@H](Cc1ccc(F)cc1)C(=O)OC[C@@H](NC(=O)[C@H](CC=C)CC(=O)N(CCO)Cc1ccccc1)c1ccccc1	?	-9%	3	?	-60*	-18
Cc1ccc2cc(CN(CCCO)S(=O)(=O)c3cccc4nsnc34)c(=O)[nH]c2c1	i	-3%[7.66 µM]	22	1%	1	-4
CC(C)(C)c1ccc(OCCSc2nc(-c3cccs3)nc3cc(=O)[nH]n23)cc1	i	·	·	0%	·	37*
CC(C)c1ccc(NC(=O)c2ccc(NC(=O)CCS(=O)(=O)c3cccs3)cc2)cc1	?	·	·	-7%	·	0
Cc1ccc(C2=NN(C(=O)c3ccco3)C(O)(C(F)(F)F)C2)cc1 (stereo not drawn)	i	10%	-14	4%[11.3 µM]	-66*	1
CCN(CC)CCC(C)OC(c1ccccc1)c1ccccc1 (stereo not drawn)	?	-59%	-53*	·	-1	-4
Cc1ccc(-n2c(=O)[nH]c3ncccc3c2=O)cc1	i	15%	-9	·	1	3
CCC(C)Nc1nc(-c2cccc(OC)c2O)nc2ccccc12 (stereo not drawn)	?	-25%	13	?	-74*	-3
SMILES	S2 tox	a7 integrin act	DRD3 antagonist	ATXN2 expr inh	IL1B secr inh	D3 ag
CNC(=O)CN(c1cccc(Br)c1)S(C)(=O)=O	i	-5%	-17	-3%	1	2
CCOC(=O)C1(C)CCN1C(=O)c1ccc2ccccc2c1 (stereo not drawn)	i	·	6	8%	18	4
COc1cccc(NC(=O)C2CCCN(S(=O)(=O)c3cn(C(C)C)cn3)C2)c1 (stereo not drawn)	·	·	·	·	·	-16
C(=C\c1ccccc1)/CN1CCN(C(c2cc3ccccc3o2)c2nnnn2Cc2ccccc2)CC1 (stereo not drawn)	i	·	-104*	1%	2	-15
COc1ccc(-c2cc(C(F)(F)F)n3nc(C(=O)Nc4c(C)n(C)n(-c5ccccc5)c4=O)c(Cl)c3n2)cc1	i	-4%	2	-33%	14	-1
Cc1ccc2nc(N/N=C/c3ccccc3F)nc(-c3ccccc3)c2c1	i	11%	5	-17%	-53*	1
O=C(COc1ccc(Br)cc1F)Nc1nnc(C2CC2)s1	i	-32%	0	4%	-3	-2
C=CC[n+]1c(-c2ccc(Cl)cc2Cl)csc1Nc1c(C)n(C)n(-c2ccccc2)c1=O	?	-52%	-81*	-15%	-80*	-27
Cc1ccc(N=C2C(=O)Nc3ccccc32)cc1	?	-9%	18	·	17	-3
CCOc1ccc(NCC(=O)c2ccc(C)cc2)cc1	i	0%	-13	-5%	-81*	-2
Cc1cc(/C=C(\C#N)C(=O)NC2CCCCCC2)c(C)n1C	·	-1%	-4	21%	-53*	-13
Cc1cc(C)c(C)c(OCCOCCN2CCN(C)CC2)c1	i	4%	-3	0%	21	-21
CCCC(=O)N1CCCC(c2cc(C(=O)Nc3ccccc3)no2)C1 (stereo not drawn)	i	·	11	11µM*	-4	-6
CC[C@]12c3[nH]c4ccc(Cl)cc4c3CCN1C(=O)[C@@H](CC(=O)NCC13CC4CC(CC(C4)C1)C3)C[C@@H]2C(=O)N1CCN(C(=O)c2ccco2)CC1	?	-41%	?	25µM*	-26	-17
Cc1ccc(N=Cc2cc(Cc3ccccc3Cl)cc([N+](=O)[O-])c2O)c(O)c1	?	-13%	-74*	?	20	-9
COCCCNCCCOc1ccc(C(C)(C)c2ccccc2)cc1	i	-45%	-22	-14%	?	-11
Cc1ccc(/C(C#N)=C\c2ccc(N3CCOCC3)o2)cc1	i	-44%	-65*	35%	-7	-27
Cc1ccc2nc(/C(C#N)=C\c3ccc(N4CCOCC4)o3)[nH]c2c1	i	-7%	0	60%	-12	3
COc1ccccc1CNc1ncc(-c2ccc(F)cc2)n1C	i	18%	-16	-18%	-18	-13
CCC(C)C(=O)Nc1nc(C)c(-c2csc(Nc3cc(Cl)ccc3OC)n2)s1 (stereo not drawn)	i	-45%	2	-7%	7	48*
CCCN1C(=O)/C(=C\c2ccncc2)SC1=Nc1ccccc1	i	-4%	-21	16%	-98*	-2
